Test results published in PubChem BioAssay (NCATS).
Where “and” joins values, the source holds several entries; their conditions need not be identical. Equal entries are not always repeated. Results filed as inconclusive are left out. Entries that show only a call come without a potency. Calls of active or inactive are those of the source. Unless noted, calls follow the shape of the dose curve; as a rule, active = well fitted curve in the direction sought with a large enough effect; inconclusive = small, poorly fitted or top-dose-only effect, or another doubt; inactive = no such curve, though single readings can be large; an effect the other way counts as inactive or inconclusive.

Assays:
[1] = qHTS for Activators of Parkin Expression: LOPAC Validation Assay (FLuc Reporter) (AID 720573)
Method in brief: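 A neuronal cell line harbouring FLuc and NLuc reporters behind the Parkin promoter was exposed to compounds for 24 h. Firefly luciferase signal, measured after 10 min with detection reagent, was scaled to DMSO and positive-control wells.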

[2] = target: T1, Hexokinase-4 (Homo sapiens) + Glucokinase regulatory protein (Homo sapiens) (UniProt P35557+Q14397); test: qHTS assay for inhibitors of recombinant human GCK-GKRP interaction: Diaphorase-coupled assay (AID 743205)
Method in brief: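 Inhibitors of the GCK–GKRP complex relieve GKRP suppression of GCK, detected through a G6PDH–diaphorase cascade reducing resazurin. Human GST-GCK and FLAG-GKRP are used at 10 nM with 5 mM glucose and 0.4 mM ATP.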

[3] = target: T1, Hexokinase-4 (Homo sapiens) + Glucokinase regulatory protein (Homo sapiens); test: qHTS assay for inhibitors of recombinant human GCK-GKRP interaction: ADP-Glo assay (AID 743206)
Method in brief: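 Pin-transferred compounds meet a 15 nM GST-GCK/15 nM FLAG-GKRP/2 uM S6P mix (dispense concentrations). ATP is then added to 0.4 mM final with 5 mM glucose, and the reaction runs 60 min at room temperature. ADP is quantified luminescently.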

[4] = target: T1, Hexokinase-4 (Homo sapiens) + Glucokinase regulatory protein (Homo sapiens); test: qHTS assay for inhibitors of recombinant human GCK-GKRP interaction: HTRF assay (AID 743207)
Method in brief: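 Steps: dispense GCK–GKRP complex (5 nM each, GST- and FLAG-tagged) with 2 uM S6P; pin in compounds; add XL665/Eu-cryptate-labelled antibodies; incubate 60 min at room temperature; read time-resolved FRET at 665 and 615 nm.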

[5] = qHTS Assay for Identifying Gametocytocidal Compounds (AID 743244);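 also: actives lower the fluorescent signal which means gametocytes are killed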; settings: P. falciparum 3D7 stage III-V gametocytes, alamarBlue, 72 h; max response: stronger effect = lower value
Method in brief: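 Late gametocytes (III–V), P. falciparum 3D7; 72 h drug, then 24 h alamarBlue; resazurin reduction read by fluorescence.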

[6] = qHTS profiling for inhibitors of Plasmodium falciparum (3D7) proliferation (AID 743322);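 also: infected erythrocytes exposed to compound for 72 h before lysis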; settings: P. falciparum 3D7 proliferation; at 28.7 µM (top of the series) unless noted
Method in brief: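 Parasite DNA was quantified by SYBR Green I fluorescence (ex 485, em 535 nm) after overnight lysis in saponin/Triton buffer at room temperature. Cultures at 0.3% parasitemia and 2.5% hematocrit were first exposed to compound for 72 h at 37 C; signals were normalised to artemisinin (0.29 uM) and vehicle wells.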

[7] = qHTS profiling for inhibitors of Plasmodium falciparum (DD2) proliferation (AID 743323; call rule not given here); settings: lower = more inhibition; at 28.7 µM (top of the series) unless noted
Source text: Plasmodium falciparum is a virulent malarial parasite that kills 1-2 million people worldwide each year. Transmitted by mosquitoes, the sporozoite form of the parasite enters the blood stream to infect hepatocytes, where they become merozoites that infect red blood cells (erythrocytes). Within erythrocytes, merozoites begin a […] cycle of growth and division, after which the parasite is released to infect new red blood cells. Gametocytes, which form within erythrocytes as well, circulate in the bloodstream and are ingested by the mosquito, thereby completing the life cycle. To profile malarial isolates for differential chemical responses and to identify inhibitors of malarial growth, an assay that measures P. falciparum growth and replication within erythrocytes was employed. This assay uses a DNA binding fluorescent dye (SYBR Green) to detect parasite DNA following cell lysis. Because mature erythrocytes lack DNA, only Plasmodium-derived DNA is detected.
The SYBR Green viability assay was adapted from a method described previously (Plouffe et al., 2008). For screening 3 ul culture medium was dispensed into 1536 well black clear bottom plates (Aurora Biotechnologies) using a Multidrop Combi (Thermo Fisher Scientific Inc.), 23 nL compounds in DMSO were added by a pin tool (Kalypsys), and 5 ul of erythrocytes infected with P. falciparum (0.3% parasitemia, 2.5% hematocrit final concentration) were added. The plates were incubated at 37 C in a humidified incubator in 5% CO2 for 72 h, and 2 ul lysis buffer (20 mM Tris HCl, 10 mM EDTA, 0.16% saponin, […]% triton X, 10X SYBR Green I supplied as 10,000X […] by Invitrogen) was added to each well. The plates were mixed for 25 sec with gentle shaking and incubated overnight at room temperature in the dark. The following morning, fluorescence intensity at 485(14) nm excitation and 535(25) nm emission wavelengths was measured on an EnVision (Perkin Elmer) plate reader. Plate reads were normalized relative to the control inhibitor (0.29 uM artemisinin) and vehicle (DMSO) wells present on each plate and then corrected by an algorithm using vehicle-only control plates at the beginning and end of the compound plate stack.

[8] = qHTS profiling for inhibitors of Plasmodium falciparum (HB3) proliferation (AID 743324); settings: Plasmodium falciparum HB3 blood-stage proliferation; at 28.7 µM (top of the series) unless noted
Method in brief: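 SYBR Green fluorescence (485 ex/535 em) of lysed cultures, incubated overnight at room temperature in the dark, quantifies parasite DNA. Infected erythrocytes at 0.3% parasitemia and 2.5% hematocrit were exposed 72 h; values normalized to DMSO and 0.29 uM artemisinin controls.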

T1 sequence (P35557 whole entry, looked up): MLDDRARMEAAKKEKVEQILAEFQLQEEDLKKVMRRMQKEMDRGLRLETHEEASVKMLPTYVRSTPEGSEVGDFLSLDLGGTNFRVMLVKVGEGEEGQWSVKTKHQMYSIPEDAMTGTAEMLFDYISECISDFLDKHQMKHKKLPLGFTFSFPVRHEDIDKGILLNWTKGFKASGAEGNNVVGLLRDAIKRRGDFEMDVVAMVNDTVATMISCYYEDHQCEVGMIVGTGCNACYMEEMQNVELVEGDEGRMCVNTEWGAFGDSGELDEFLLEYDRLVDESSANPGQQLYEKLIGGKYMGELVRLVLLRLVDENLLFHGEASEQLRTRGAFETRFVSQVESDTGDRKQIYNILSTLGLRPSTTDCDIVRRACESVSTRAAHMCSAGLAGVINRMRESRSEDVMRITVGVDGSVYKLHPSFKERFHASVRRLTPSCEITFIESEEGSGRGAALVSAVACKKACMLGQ
T1 sequence (Q14397 whole entry, looked up): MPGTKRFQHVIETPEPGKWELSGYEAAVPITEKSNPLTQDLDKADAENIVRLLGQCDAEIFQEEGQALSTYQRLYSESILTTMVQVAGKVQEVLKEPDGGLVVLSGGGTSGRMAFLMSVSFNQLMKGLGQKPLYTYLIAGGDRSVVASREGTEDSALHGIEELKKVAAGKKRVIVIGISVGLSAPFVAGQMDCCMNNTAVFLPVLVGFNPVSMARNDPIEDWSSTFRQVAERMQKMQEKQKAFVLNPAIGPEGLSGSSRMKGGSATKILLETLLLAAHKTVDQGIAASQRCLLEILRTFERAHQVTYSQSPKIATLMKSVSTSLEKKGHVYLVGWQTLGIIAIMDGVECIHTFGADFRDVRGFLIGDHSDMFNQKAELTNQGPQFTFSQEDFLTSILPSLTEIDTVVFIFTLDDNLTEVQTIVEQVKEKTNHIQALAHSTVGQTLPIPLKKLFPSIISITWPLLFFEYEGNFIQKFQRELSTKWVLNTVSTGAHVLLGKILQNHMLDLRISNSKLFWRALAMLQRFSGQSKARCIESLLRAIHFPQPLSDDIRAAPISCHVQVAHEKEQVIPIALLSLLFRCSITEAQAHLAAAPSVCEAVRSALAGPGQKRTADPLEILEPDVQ

| Compound | Potency [1] | outcome [2] | Potency [3] | Potency [4] | max response [5] | remaining parasite growth % (stronger effect = lower value) [6] [%] | activity, percent of control [7] [%] | remaining proliferation (% of control), lower = more inhibition [8] [%] |
| --- | --- | --- | --- | --- | --- | --- | --- | --- |
| Cc1ccccc1CNc1ncnc2c1ncn2C1OC(CO)C(O)C1O (stereo unspecified) | inactive | inactive | inactive | inactive | 21.1% (inactive) | – | – | – |
| OCC1O[C@H](O)C(Cl)C(O)C1O (stereo partly specified) | inactive | inactive | inactive | inactive | 14.4% (inactive) | – | – | – |
| S=C(S)OC1CC2CC1C1CCCC21 (stereo unspecified) | inactive | inactive | inactive | inactive | 22.6% (inactive) | – | – | – |
| N#C/C(=C\c1c[nH]c2ccccc12)C(=O)c1ccc(O)c(O)c1 | inactive | inactive | inactive | inactive | -1.71% (inactive) | – | – | – |
| C[N+]1(C)C2CC(OC(=O)[C@H](CO)c3ccccc3)CC1C1OC12 (stereo partly specified) | inactive | inactive | inactive | inactive | -7.69% (inactive) and 8.7% (inactive) | – | – | – |
| C[N+](C)(CCCCCC[N+](C)(C)CCCN1C(=O)c2cccc3cccc(c23)C1=O)CCCN1C(=O)c2cccc3cccc(c23)C1=O | inactive | inactive | inactive | inactive | -6.11% (inactive) | – | – | – |
| NC(CCCP(=O)(O)O)C(=O)O (stereo unspecified) | inactive | inactive | inactive | inactive | 8.77% (inactive) | – | – | – |
| Nc1nc(Nc2ccccc2)nc2c1ncn2[C@@H]1O[C@H](CO)[C@@H](O)[C@H]1O | inactive | inactive | inactive | inactive | 17.1% (inactive) | – | – | – |
| OC[C@H]1O[C@@H](n2cnc3c(NC4CCCCC4)ncnc32)[C@H](O)[C@@H]1O | inactive | inactive | inactive | inactive | 8.7% (inactive) | – | – | – |
| CCCCCCCCc1ccc(-c2ccc(C(=O)O)cc2)cc1 | inactive | inactive | inactive | inactive | 11.5% (inactive) | – | – | – |
| CCCCCCCCCCCCCCCC(=O)OC(CC(=O)O)C[N+](C)(C)C (stereo unspecified) | inactive | inactive | inactive | inactive | -5.64% (inactive) | – | – | – |
| CN(C)CCCO[C@@H]1[C@H]2OC(C)(C)O[C@H]2O[C@@H]1[C@H](O)CO | inactive | inactive | inactive | inactive | 19.5% (inactive) | – | – | – |
| CO/N=C(\C(=O)N[C@@H]1C(=O)N2C(C(=O)O)=C(COC(C)=O)CS[C@H]12)c1csc(N)n1 | inactive | inactive | inactive | inactive | 5.62% (inactive) | – | – | – |
| O=C(O)CC[C@@H](C(=O)O)N1C(=O)c2ccccc2C1=O | inactive | inactive | inactive | inactive | -10.9% (inactive) | – | – | – |
| O=C(O)/C=C/C(O)c1ccc(Cl)cc1 (stereo unspecified) | inactive | inactive | inactive | inactive | -3.84% (inactive) and 16.6% (inactive) | – | – | – |
| O=[N+]([O-])c1ccc(CSc2ncnc3c2ncn3[C@@H]2O[C@H](CO)[C@@H](O)[C@H]2O)cc1 | inactive | inactive | inactive | inactive | 17.7% (inactive) | – | – | – |
| N#C/C(=C\c1ccc(O)c(O)c1)C(=O)NCc1ccccc1 | inactive | inactive | inactive | inactive | 12.2% (inactive) | – | – | – |
| NC(=S)NCCC[C@H](N)C(=O)O | inactive | inactive | inactive | inactive | 29.7% (inactive) | – | – | – |
| CCCCC#Cc1nc(NC)c2ncn([C@@H]3O[C@H](CO)[C@@H](O)[C@H]3O)c2n1 | inactive | inactive | inactive | inactive | 34.4% (inactive) | – | – | – |
| C=C[C@@H]1CN2CC[C@@H]1C[C@H]2[C@H](O)c1ccnc2ccc(OC)cc12 | inactive | inactive | inactive | inactive | – | 0.99 | 1.73 | 1.02 |
| C[C@@H](NC(=O)/C(C#N)=C/c1ccc(O)c(O)c1)c1ccccc1 | inactive | inactive | inactive | – | 3.77% (inactive) | – | – | – |
| Nc1nc(Cl)nc2c1ncn2[C@@H]1O[C@H](CO)[C@@H](O)[C@H]1O | inactive | inactive | inactive | inactive | 6.66% (inactive) | – | – | – |
| CCCN(CC1CC1)c1nc(C)nc(Nc2c(Cl)cc(Cl)cc2Cl)c1Cl | inactive | inactive | inactive | inactive | 18.2% (inactive) | – | – | – |
